This is a sample that favours compounds with a hit; in the whole collection about 6.2% have one here.
GRIN3A LBD mod – binders of NR3A ligand-binding domain, primary screen, biophysical, differential scanning fluorimetry, uHTS; Glutamate receptor ionotropic, NMDA 3A (GRIN3A) ligand-binding domain; NR3A LBD differential scanning fluorimetry, Tm shift; 0% = protein alone, 100% = glycine-bound protein; Tm shift relative to glycine control, % at 25 µM; 340,000 compounds, 2.5% hits; AID 1259313, 2017;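 active = melting temperature shift of at least 10% of the positive control shift, at one fixed dose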
NTR1 ag – agonists of human NTR1, primary screen, imaging, U2OS cells, beta-arrestin-GFP, high content; 330,000 compounds, 0.17% hits; Neurotensin receptor type 1 (Homo sapiens), P30989; AID 493036, 2011; NTR1-U2OS beta-arrestin-GFP spot imaging, agonist mode; activation, % at 20 µM;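 active = activation at or above 40% of the spot to cytoplasm intensity ratio, with at least 20 cells analyzed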
H9c2 protect – cardioprotection against H2O2-induced cell death, primary screen, uHTS, H9c2 cells, ATPLite luminescence | 360,000 compounds, 0.63% hits | protection from H2O2 cell death, % at 20 µM | H9c2 cardiomyocytes, H2O2 injury protection, 2 h;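 active = compounds giving at least 50% protection of heart cells from peroxide-induced death in the single-dose screen, raw or plate-pattern-corrected value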
AI-2 QS mod – Vibrio harveyi AI-2 quorum sensing modulators, primary screen, JMH597 strain, luminescence/OD600 ratio. Vibrio harveyi JMH597 AI-2 luminescence/OD600 ratio, 9 h; hits give low values; strain lacks LuxN and CqsS sensors; 0 = neutral-control median. activity change, % at 7.5 µM. 300,000 compounds, 0.4% hits. AID 2094, 2009; in the data active = activity change below about -75%, passing the limit was not always enough;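 also: luminescence divided by OD600 gain over 9 h not by final OD600 alone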
Mot1-301 SUMO – yeast Mot1-301 growth rescue at high temperature, primary screen, SUMOylation pathway inhibitor project, S. cerevisiae, ATP luminescence, 38.5C; S. cerevisiae Mot1-301 growth rescue; percent above DMSO median, 100 means doubled; growth rescue, % at 18.8 µM; AID 2716, 2010; 320,000 compounds, 1% hits;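 active = every valid replicate shows activation above 250% relative to neutral control wells; inactive = the rest, any valid replicate at or below 250%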
AHR activator – AHR activators, primary screen, cell-based, luminescence, luciferase reporter, human | AID 2796, 2010 | AHR-responsive luciferase reporter cells | 320,000 compounds, 2.5% hits | activation, % at 5 µM | Aryl hydrocarbon receptor (Homo sapiens), P35869; in the data active = activation above about 47%
Target sequence (P35869 whole entry, looked up): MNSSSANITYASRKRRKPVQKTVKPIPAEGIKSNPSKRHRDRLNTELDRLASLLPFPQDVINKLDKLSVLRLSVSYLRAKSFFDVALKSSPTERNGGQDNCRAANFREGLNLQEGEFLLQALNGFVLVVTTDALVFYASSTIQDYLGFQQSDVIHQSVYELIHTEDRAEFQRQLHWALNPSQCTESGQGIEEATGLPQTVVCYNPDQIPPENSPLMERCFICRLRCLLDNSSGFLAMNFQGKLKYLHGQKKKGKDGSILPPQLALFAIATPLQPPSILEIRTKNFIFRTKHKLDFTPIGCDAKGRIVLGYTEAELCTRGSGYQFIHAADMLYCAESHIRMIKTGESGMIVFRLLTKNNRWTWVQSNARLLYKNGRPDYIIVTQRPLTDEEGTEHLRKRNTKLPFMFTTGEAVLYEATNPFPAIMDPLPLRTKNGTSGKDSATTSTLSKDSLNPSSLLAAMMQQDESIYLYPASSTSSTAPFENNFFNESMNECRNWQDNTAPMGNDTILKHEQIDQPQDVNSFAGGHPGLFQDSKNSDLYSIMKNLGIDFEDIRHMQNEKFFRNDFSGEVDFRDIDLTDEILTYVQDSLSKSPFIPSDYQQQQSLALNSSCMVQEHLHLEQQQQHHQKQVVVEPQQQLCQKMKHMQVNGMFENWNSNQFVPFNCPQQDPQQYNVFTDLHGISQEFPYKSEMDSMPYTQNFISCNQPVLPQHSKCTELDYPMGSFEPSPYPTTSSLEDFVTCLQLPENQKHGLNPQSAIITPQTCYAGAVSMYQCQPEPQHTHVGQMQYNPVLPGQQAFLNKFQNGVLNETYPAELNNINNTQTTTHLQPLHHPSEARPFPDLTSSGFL
Large screens that a line does not name were inactive.

Cc1ccc(N=N/C(=C\O)C(=O)c2ccncc2)cc1	none
COc1ccc(N2CCN(C(CNS(=O)(=O)c3ccccc3)c3ccccc3)CC2)cc1 (centres undefined)	none
Cc1ccc(NC(CNS(=O)(=O)c2ccc(Cl)cc2)c2ccccc2)cc1 (centres undefined)	GRIN3A LBD mod 11.3
CC(=O)Nc1ccc2nc(NC(=O)COc3ccccc3C)sc2c1	GRIN3A LBD mod 23
O=C(O)c1ccc(Nc2nc(-c3cc4ccccc4oc3=O)cs2)cc1O	none (no result: Mot1-301 SUMO, AHR activator)
Cn1c(COc2ccc([N+](=O)[O-])cc2)nnc1SCC(=O)NCC1CCCO1 (centres undefined)	none
O=C1CSC(c2ccc(F)cc2)N1c1ccccc1F (centres undefined)	none
Cc1ccsc1C(=O)OC(C)C(=O)NC1CCCCC1C (centres undefined)	none (no result: AI-2 QS mod, Mot1-301 SUMO, AHR activator)
CCCN(CC(=O)Nc1ccccc1C)C(=O)CCCNC(=O)c1ccc(Cl)cc1	none (no result: AI-2 QS mod, Mot1-301 SUMO, AHR activator)
Cc1ccc(NC(=O)CSC(C)C(=O)OCc2cc(=O)oc3cc(O)ccc23)cc1 (centres undefined)	H9c2 protect 67 (no result: GRIN3A LBD mod, NTR1 ag, AI-2 QS mod, Mot1-301 SUMO, AHR activator)
Cc1ccc(C(=O)NCC(=O)OCc2nnc(-c3ccc([N+](=O)[O-])cc3)o2)s1	none (no result: AI-2 QS mod)
Cc1ccc(Cl)c(OCC(=O)Nc2cc(S(=O)(=O)N3CCOCC3)ccc2N2CCCC2)c1	none
Cc1ccc2oc(C(=O)N(C)CCC(O)c3ccccc3)c(C)c2c1 (centres undefined)	none
CCOC(=O)C1=C(COC(=O)Cc2ccc(Cl)cc2)NC(=O)NC1C (centres undefined)	none (no result: AI-2 QS mod)
Cc1nc2ccc(NC(=O)c3cccc(C(F)(F)F)c3)cc2o1	none
COc1ccc(CCN2C(=O)c3[nH]nc(-c4ccccc4O)c3C2c2cccc(Cl)c2)cc1 (centres undefined)	GRIN3A LBD mod 15
Cc1c(CC(=O)O)c(=O)oc2cc(OCc3ccc(Br)cc3)ccc12	none
COc1cccc(/C=N/NC(=O)C(=O)N/N=C/c2cccc(OC)c2O)c1O	H9c2 protect 65.7 (no result: NTR1 ag, AI-2 QS mod, Mot1-301 SUMO, AHR activator)
O=C(COc1ccc(Br)cc1)Nc1ccc(C(=O)Nc2ccccc2C(=O)O)cc1	GRIN3A LBD mod 11
Clc1ccc2c(N/N=C/c3ccccc3Br)ccnc2c1	none
O=C(Nc1cc(Cl)ccc1C(=O)O)c1ccc(CN2C(=O)c3ccccc3C2=O)cc1	GRIN3A LBD mod 13.2 (no result: NTR1 ag)
O=C(N/N=C/c1cc([N+](=O)[O-])ccc1O)c1cc(-c2ccccc2)nc2ccccc12	GRIN3A LBD mod 21.2
O=C(Nc1ccc(Oc2cccc(C(F)(F)F)c2)nc1)c1cccs1	none
O=C(OCCc1cc2ccccc2c(=O)o1)c1ccco1	none (no result: AI-2 QS mod)
COC(=O)c1cc(NC(=O)Nc2cccc(Cl)c2)ccc1Cl	GRIN3A LBD mod 38
O=c1nc(Nc2ccccc2)sc2ccc([N+](=O)[O-])cc12	GRIN3A LBD mod 20
COc1ccc(C(=O)N/C(=C\c2ccco2)C(=O)OCc2ccco2)cc1	none
Cc1ccc(Oc2c(F)c(F)nc(N3CCCC3)c2F)cc1	GRIN3A LBD mod 13
Cc1ccc(S(=O)(=O)N2[C@@H](c3ccc(Cl)c(Cl)c3)C(C(=O)O)=C[C@H]2C(C)(C)C)cc1	Mot1-301 SUMO 311.5 (no result: AI-2 QS mod)
O=C(CSc1nnc(-c2ccc(Cl)cc2)n1Cc1ccco1)c1cccs1	AHR activator 87.3
Cc1cc(C)c2nc(-c3ccccn3)cc(C(=O)NCc3ccco3)c2c1	AHR activator 69
COC(=O)c1ccc2[nH]ccc2c1	none
O=C(Nc1ccccc1)Nc1nnc(CSCc2ccccc2Cl)s1	GRIN3A LBD mod 30.3
Cc1cc(NS(=O)(=O)c2ccc(NC(=O)Nc3cccc(Cl)c3)cc2)no1	GRIN3A LBD mod 21.2
O=C(CSc1nc(-c2ccccc2)c(-c2ccccc2)[nH]1)Nc1ccc2c(c1)OCO2	GRIN3A LBD mod 13.1
O=S(=O)(NCC(Nc1ccc(Cl)cc1)c1ccccc1)c1ccccc1 (centres undefined)	GRIN3A LBD mod 23.5
Cc1ccc(Cc2c(C)c(C#N)c3[nH]c4ccccc4n3c2=O)cc1	none
CCOc1ccc(N/C=C/C(=O)c2ccc3ccccc3c2)c([N+](=O)[O-])c1	GRIN3A LBD mod 37.2
O=C(NCCc1ccccc1F)C1CC(=O)N(c2ccc3c(c2)OCCO3)C1 (centres undefined)	none (no result: GRIN3A LBD mod, NTR1 ag, AI-2 QS mod, Mot1-301 SUMO, AHR activator)
Cc1ccc(NC(=O)CSc2ncn(-c3ccccc3)n2)cc1C	GRIN3A LBD mod 22.2
Cc1cccc(CN2CCN(C3CN(CCc4ccccc4)S(=O)(=O)C3)CC2)c1 (centres undefined)	none (no result: GRIN3A LBD mod, NTR1 ag, AI-2 QS mod, Mot1-301 SUMO, AHR activator)
CCOCCc1nn2c(=O)cc(CSCC(=O)Nc3cc(C)cc(C)c3)nc2s1	none
Cc1ccccc1C(=O)N/N=C/c1ccc([N+](=O)[O-])s1	AI-2 QS mod -76
Cc1cc(N)n(-c2ccccn2)n1	GRIN3A LBD mod 12.5
COc1cc(/C=N/NC(=O)c2ccccc2O)ccc1OCC(=O)Nc1ccccc1	GRIN3A LBD mod 37.4, H9c2 protect 77.8
COc1ccccc1NC(=O)CSc1nc2n[nH]c(C)c2c(=N)n1-c1ccccc1Cl	AHR activator 75.3
NNC(=O)c1cccc(S(=O)(=O)Nc2cccc(C(F)(F)F)c2)c1	none
Cc1cc(C(=O)N/N=C/c2cccc([N+](=O)[O-])c2)c(C)o1	AHR activator 72
CCOC(=O)c1cc(C#N)c(SCC(=O)c2cc(C#N)c(SC)nc2C)[nH]c1=O	H9c2 protect 76
C=CCn1c(SCC(=O)NCC2CCCO2)nc2c([nH]c3ccccc32)c1=O (centres undefined)	AHR activator 55.3
COc1ccc(NC(=O)CSc2nnc(-c3ccccn3)n2N)cc1	none
CNc1cc(C)nc(-n2nc(C)cc2C)n1	GRIN3A LBD mod 11.0
OC(c1nc2ccccc2[nH]1)C(O)c1nc2ccccc2[nH]1 (centres undefined)	none
Cc1ccc2[nH]c3c(c2c1)CN(C(=O)CN(C)CC1OCCO1)CC3	none
CCC(C)(C)NC(=O)C(NS(=O)(=O)c1cccs1)c1ccccc1 (centres undefined)	GRIN3A LBD mod 30.6
COC(=O)c1ccc(C(=O)OC)c(NC(=O)Cc2cccs2)c1	none (no result: GRIN3A LBD mod, NTR1 ag, AI-2 QS mod, Mot1-301 SUMO, AHR activator)
CCOC(=O)c1ccc(Nc2cc(C)nc(-c3ccccc3O)n2)cc1	GRIN3A LBD mod 35
Cc1cc(Cl)nc(-n2nc(C)cc2C)n1	none
CCOc1ccc(S(=O)(=O)NCCC(=O)NCCOc2ccccc2OC)cc1	GRIN3A LBD mod 21

Assay outcomes from PubChem.
